Measured values from PubChem BioAssay (NCATS).
“And” between values parts separate entries of the source, which are not always exact repeats. Equal values may be shown once. Results filed as inconclusive are left out. A call without a number means that no potency is given here. The source made the active and inactive calls. Unless noted, calls come from the whole dose curve; as a rule, active = well fitted curve in the direction sought with a large enough effect; inconclusive = small, poorly fitted or top-dose-only effect, or another doubt; inactive = no such curve, though single readings can be large; an effect the other way counts as inactive or inconclusive.

Legend:
[1] = NS1 protein of Zika virus - qHTS assay to identify small molecule inhibitors in human HEK 293 cells (AID 1347053); note: nearly all actives have a fitted effect of over 55% in size; note: potency is the fitted concentration of half-maximal effect
Method in brief: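 Following 20 h seeding, HEK 293 cells took compound, then 1 h later ZIKV MR766 (MOI = 0.5). Incubation ran 24 h at 37 C before TR-FRET detection of NS1; a drop in signal indicates inhibition.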

[2] = qHTS of pediatric cancer cell lines to identify multiple opportunities for drug repurposing: Primary screen for TC32 cells (AID 1347089); note: nearly all actives have a fitted effect of over 60% in size; note: potency is the fitted concentration of half-maximal effect
Method in brief: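 TC32 cells, 500-1,000/well in growth medium, compound-treated 48 h at 37 °C; viability from CellTiter-Glo luminescence. Primary screen: MIPE 11-point (0.78 nM–46 µM final), NPC 8-point (0.59 nM–46 µM final); confirmatory at 11-point dilutions.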

[3] = biological target: Atrial natriuretic peptide receptor 1 (Homo sapiens) (UniProt P16066); test: Natriuretic polypeptide receptor (hNpr1) antagonism - Pilot screen (AID 1347049; calls by dose curve;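 note: agonist-evoked cGMP luminescence read 20 min after hNppA addition; series mostly up to about 58 µM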)
Method in brief: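 HEK293 cells co-expressing hNpr1 and the GloSensor pGS-40F cGMP luciferase sensor were preloaded with 2% GloSensor reagent for 2 h. Compounds were added for 30 min at room temperature, then cells were stimulated with 0.1 nM hNppA for 20 min before luminescence readout.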

[4] = biological target: Atrial natriuretic peptide receptor 2 (Homo sapiens) (UniProt P20594); test: Natriuretic polypeptide receptor (hNpr2) antagonism - Pilot subtype selectivity assay (AID 1347050; calls by dose curve)
Method in brief: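 cGMP-sensor HEK293/hNpr2 cells; 2% GloSensor reagent 2 h RT; compounds 30 min; baseline luminescence read; 1 nM hNppC agonist 20 min RT; final luminescence read by CCD camera. Antagonism = reduced post-agonist signal.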

[5] = biological target: Parathyroid hormone/parathyroid hormone-related peptide receptor (Homo sapiens) (UniProt Q03431); test: qHTS for PTHR1 Agonists: Optimization Screen against the NCGC LOPAC library (AID 1347079);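 note: GloSensor cAMP luminescence in HEK-293 GP2 cells expressing human PTHR1 with IBMX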
Method in brief: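 Compounds were tested across a qHTS titration. PTHR1-expressing GP2 cells report cAMP rises via GloSensor luminescence after 1 hr compound exposure at 37C with IBMX present.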

[6] = qHTS of pediatric cancer cell lines to identify multiple opportunities for drug repurposing: Primary screen for SJ-GBM2 cells (AID 1347091)
Method in brief: (§1)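 Eight- or eleven-point concentration series, 48 h treatment at 37 degrees C in growth media; readout CellTiter-Glo luminescence. Potency and efficacy were taken from the concentration-response curves.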

[7] = biological target: T1, Tyrosine-protein phosphatase non-receptor type substrate 1 (Homo sapiens) + Leukocyte surface antigen CD47 (Homo sapiens) (UniProt P78324+Q08722); test: CD47-SIRPalpha protein protein interaction - LANCE assay qHTS validation (AID 1347057; active = well fitted curve in the direction sought with a large enough effect in the signal ratio, with a control signal flat, not every such curve was filed as active; the % refers to the signal ratio; note: series mostly up to about 38 µM)
Method in brief: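 First, His-tagged CD47 and Eu-labelled anti-His antibody met the compound for 30 min; next, site-specifically biotinylated SIRPalpha was added for 30 min; finally streptavidin-APC was added before reading the TR-FRET ratio.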

[8] = biological target: T1, Tyrosine-protein phosphatase non-receptor type substrate 1 (Homo sapiens) + Leukocyte surface antigen CD47 (Homo sapiens); test: CD47-SIRPalpha protein protein interaction - Alpha assay qHTS validation (AID 1347059);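 note: bead proximity luminescence from CD47 binding SIRPalpha after compound preincubation with SIRPalpha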
Method in brief: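 Soluble extracellular domains: Avi-tag biotinylated SIRPalpha (25 nM) preincubated 30 min RT with compound, then 6His-CD47 (12.5 nM) 30 min; Ni-NTA acceptor and streptavidin donor beads (10 ug/mL) 30 min, AlphaScreen read. PBS pH 7.4, 0.05% IGEPAL.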

[9] = qHTS of pediatric cancer cell lines to identify multiple opportunities for drug repurposing: Primary screen for DAOY cells (AID 1347090); note: nearly all actives have a fitted effect of over 55% in size; note: potency is the fitted concentration of half-maximal effect
Method in brief: as §1

[10] = biological target: T1, Tyrosine-protein phosphatase non-receptor type substrate 1 (Homo sapiens) + Leukocyte surface antigen CD47 (Homo sapiens); test: CD47-SIRPalpha protein protein interaction - HTRF assay qHTS validation (AID 1347058; active = well fitted curve in the direction sought with a large enough effect in the signal ratio, not every such curve was filed as active; the % refers to the signal ratio; note: series mostly up to about 38 µM)
Method in brief: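 TR-FRET read (Ch1/Ch2 ratio) of soluble extracellular CD47 and Avi-biotinylated SIRPalpha domains in PBS pH 7.4 with 0.05% IGEPAL; 7-point compound titration. Sequential 30 min room-temperature steps; non-biotinylated SIRPalpha as control inhibitor.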

T1 sequence (P78324 whole entry, looked up): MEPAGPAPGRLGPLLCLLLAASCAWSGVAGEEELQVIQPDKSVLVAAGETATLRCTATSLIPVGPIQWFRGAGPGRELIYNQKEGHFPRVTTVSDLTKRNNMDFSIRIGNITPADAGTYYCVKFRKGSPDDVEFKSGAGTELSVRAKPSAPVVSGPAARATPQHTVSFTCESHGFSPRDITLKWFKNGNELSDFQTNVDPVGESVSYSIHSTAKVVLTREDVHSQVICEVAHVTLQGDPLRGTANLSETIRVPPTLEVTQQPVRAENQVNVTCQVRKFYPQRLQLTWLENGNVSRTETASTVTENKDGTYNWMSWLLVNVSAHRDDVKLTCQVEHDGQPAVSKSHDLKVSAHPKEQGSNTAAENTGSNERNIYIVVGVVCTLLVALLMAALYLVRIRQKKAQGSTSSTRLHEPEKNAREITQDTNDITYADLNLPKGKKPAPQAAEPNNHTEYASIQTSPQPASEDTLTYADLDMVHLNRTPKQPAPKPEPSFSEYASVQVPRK
T1 sequence (Q08722 whole entry, looked up): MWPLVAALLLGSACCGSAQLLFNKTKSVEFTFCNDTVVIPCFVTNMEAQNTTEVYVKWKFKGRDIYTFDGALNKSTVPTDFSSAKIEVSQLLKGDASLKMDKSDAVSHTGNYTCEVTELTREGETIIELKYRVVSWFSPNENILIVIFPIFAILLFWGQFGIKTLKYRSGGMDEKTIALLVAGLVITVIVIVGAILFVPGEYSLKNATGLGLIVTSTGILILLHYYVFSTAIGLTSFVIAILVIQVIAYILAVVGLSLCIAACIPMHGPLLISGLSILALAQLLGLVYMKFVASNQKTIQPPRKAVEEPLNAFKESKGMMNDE
Parathyroid hormone/parathyroid hormone-related peptide receptor (Homo sapiens), sequence (Q03431 whole entry, looked up): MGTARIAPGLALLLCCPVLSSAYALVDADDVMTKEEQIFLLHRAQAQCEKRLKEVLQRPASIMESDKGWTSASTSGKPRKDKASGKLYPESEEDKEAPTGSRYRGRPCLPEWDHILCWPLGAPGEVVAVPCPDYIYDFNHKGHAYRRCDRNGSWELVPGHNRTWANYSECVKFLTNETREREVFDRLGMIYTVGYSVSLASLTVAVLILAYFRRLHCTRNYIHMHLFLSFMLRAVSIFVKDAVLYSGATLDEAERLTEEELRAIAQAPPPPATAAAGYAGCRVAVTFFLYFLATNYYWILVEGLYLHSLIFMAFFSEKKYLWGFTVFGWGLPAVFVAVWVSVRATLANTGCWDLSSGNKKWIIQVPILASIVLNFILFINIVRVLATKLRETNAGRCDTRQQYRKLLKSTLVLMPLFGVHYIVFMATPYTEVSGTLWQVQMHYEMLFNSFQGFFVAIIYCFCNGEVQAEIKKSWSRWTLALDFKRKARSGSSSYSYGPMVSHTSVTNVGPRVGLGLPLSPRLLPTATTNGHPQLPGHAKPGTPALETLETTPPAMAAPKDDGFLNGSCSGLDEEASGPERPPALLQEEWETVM
Atrial natriuretic peptide receptor 2 (Homo sapiens), sequence (P20594 whole entry, looked up): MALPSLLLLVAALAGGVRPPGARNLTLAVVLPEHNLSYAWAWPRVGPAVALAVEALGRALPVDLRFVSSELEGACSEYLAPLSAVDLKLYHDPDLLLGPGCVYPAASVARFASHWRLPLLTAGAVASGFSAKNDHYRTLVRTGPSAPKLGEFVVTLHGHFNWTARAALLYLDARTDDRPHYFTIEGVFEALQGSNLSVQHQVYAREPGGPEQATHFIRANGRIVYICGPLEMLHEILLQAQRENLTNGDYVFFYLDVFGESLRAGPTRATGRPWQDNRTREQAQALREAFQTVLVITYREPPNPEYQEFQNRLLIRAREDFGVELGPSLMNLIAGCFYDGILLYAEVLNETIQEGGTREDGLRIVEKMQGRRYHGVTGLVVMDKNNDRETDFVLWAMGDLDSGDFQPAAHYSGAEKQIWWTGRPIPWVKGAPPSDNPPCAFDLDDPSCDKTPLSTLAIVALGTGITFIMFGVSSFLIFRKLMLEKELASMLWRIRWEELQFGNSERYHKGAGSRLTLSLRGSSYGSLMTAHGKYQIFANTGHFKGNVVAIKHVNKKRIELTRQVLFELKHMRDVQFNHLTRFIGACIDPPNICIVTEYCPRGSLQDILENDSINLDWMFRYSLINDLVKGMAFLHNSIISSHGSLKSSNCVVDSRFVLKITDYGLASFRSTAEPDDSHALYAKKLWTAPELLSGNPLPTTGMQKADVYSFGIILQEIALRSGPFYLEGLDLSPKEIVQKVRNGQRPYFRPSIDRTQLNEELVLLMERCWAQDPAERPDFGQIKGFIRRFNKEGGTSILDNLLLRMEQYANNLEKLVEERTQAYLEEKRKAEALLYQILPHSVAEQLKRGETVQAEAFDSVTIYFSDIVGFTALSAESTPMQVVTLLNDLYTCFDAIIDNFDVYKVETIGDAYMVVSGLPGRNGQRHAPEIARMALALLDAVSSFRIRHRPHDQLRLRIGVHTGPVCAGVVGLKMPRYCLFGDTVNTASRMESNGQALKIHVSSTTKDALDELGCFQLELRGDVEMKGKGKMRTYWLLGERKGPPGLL
Atrial natriuretic peptide receptor 1 (Homo sapiens), sequence (P16066 whole entry, looked up): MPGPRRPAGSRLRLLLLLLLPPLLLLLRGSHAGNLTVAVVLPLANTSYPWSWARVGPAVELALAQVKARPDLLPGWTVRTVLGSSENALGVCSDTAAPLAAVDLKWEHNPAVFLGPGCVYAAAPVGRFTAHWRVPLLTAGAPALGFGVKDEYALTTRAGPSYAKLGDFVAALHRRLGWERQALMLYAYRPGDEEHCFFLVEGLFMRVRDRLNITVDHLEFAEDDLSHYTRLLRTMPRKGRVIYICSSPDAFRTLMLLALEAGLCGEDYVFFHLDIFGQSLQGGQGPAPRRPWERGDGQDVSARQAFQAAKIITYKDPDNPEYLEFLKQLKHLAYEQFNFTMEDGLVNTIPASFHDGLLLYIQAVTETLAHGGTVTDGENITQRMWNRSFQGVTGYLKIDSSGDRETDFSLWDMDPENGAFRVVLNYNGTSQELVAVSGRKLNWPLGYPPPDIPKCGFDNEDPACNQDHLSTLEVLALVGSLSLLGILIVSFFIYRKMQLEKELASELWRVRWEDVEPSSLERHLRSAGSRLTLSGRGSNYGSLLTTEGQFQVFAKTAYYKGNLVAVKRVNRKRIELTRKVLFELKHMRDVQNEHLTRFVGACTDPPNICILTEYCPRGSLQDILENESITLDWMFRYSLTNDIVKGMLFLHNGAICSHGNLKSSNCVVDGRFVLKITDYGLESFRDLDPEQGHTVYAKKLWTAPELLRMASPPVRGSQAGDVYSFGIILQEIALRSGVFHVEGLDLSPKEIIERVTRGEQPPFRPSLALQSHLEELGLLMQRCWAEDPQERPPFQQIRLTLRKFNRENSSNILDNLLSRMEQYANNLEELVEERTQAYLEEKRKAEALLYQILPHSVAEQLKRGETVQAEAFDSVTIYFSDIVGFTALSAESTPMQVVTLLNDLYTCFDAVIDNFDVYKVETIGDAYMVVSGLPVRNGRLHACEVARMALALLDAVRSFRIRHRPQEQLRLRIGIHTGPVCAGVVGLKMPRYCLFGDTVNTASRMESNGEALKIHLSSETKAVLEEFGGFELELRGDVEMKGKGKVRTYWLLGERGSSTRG

Q: Which results are given for `CNC(=O)c1ccc(N2C(=S)N(c3ccc(C#N)c(C(F)(F)F)c3)C(=O)C2(C)C)cc1F`?
A: Potency [1]: inactive; Potency [2]: inactive

Q: Which outcome [3] does the source give for `Nc1ncnc2nc(-c3ccc(N4CCOCC4)nc3)cc(-c3cccc(Br)c3)c12` here?
A: inactive

Q: And the Potency [4]?
A: inactive

Q: What about the Potency [1] of the same compound?
A: inactive

Q: What about the outcome [5] of the same compound?
A: inactive

Q: What about the Potency [2] of the same compound?
A: inactive

Q: What about the Potency [6] of the same compound?
A: inactive

Q: What does the source list for `NNCCc1ccccc1`?
A: outcome [3]: inactive; Potency [4]: inactive; Potency [1]: inactive; outcome [7]: inactive; outcome [8]: inactive; outcome [5]: inactive; Potency [2]: inactive; Potency [9]: inactive; Potency [6]: inactive

Q: With `O=S(=O)(N=Cc1c(O)ccc2ccccc12)c1cccs1` as the compound, how does the Potency [1] read?
A: inactive

Q: And the Potency [2]?
A: inactive

Q: For `CCN(CC)CCCC(C)Nc1ccnc2cc(Cl)ccc12` (stereo not drawn), which outcome [3] is on record?
A: inactive

Q: What about the Potency [4] of the same compound?
A: inactive

Q: What about the Potency [1] of the same compound?
A: inactive

Q: And the outcome [5]?
A: inactive

Q: What about the Potency [2] of the same compound?
A: inactive

Q: And the Potency [6]?
A: inactive

Q: Which Potency [1] does the source give for `Cc1cc(SCc2sc(-c3ccc(C(F)(F)F)cc3)nc2C)ccc1OCC(=O)O` here?
A: inactive

Q: What about the Potency [2] of the same compound?
A: inactive

Q: For `COc1c(Cl)cc2c([nH]c3cnccc32)c1NC(=O)c1cccnc1C`, which Potency [1] is on record?
A: inactive

Q: Which Potency [1] does the source give for `CCCc1nn(C)c2c(=O)[nH]c(-c3cc(S(=O)(=O)N4CCN(C)CC4)ccc3OCC)nc12` here?
A: inactive

Q: What about the outcome [7] of the same compound?
A: inactive

Q: What about the outcome [8] of the same compound?
A: inactive

Q: What about the Potency [2] of the same compound?
A: inactive

Q: What about the Potency [9] of the same compound?
A: inactive

Q: And the Potency [6]?
A: inactive

Q: With `Cn1cnc([N+](=O)[O-])c1Sc1ncnc2nc[nH]c12` as the compound, how does the outcome [3] read?
A: inactive

Q: What about the Potency [4] of the same compound?
A: inactive

Q: And the Potency [1]?
A: inactive

Q: What about the outcome [7] of the same compound?
A: inactive

Q: And the outcome [8]?
A: inactive

Q: What about the outcome [5] of the same compound?
A: inactive

Q: What about the Potency [2] of the same compound?
A: 10.8 µM (active) and 10.5 µM (active) and 16.5 µM (active)

Q: And the Potency [9]?
A: 1.91 µM (active) and 6.68 µM (active) and 5.9 µM (active)

Q: Which results are given for `CCc1cncnc1N1CCN(Cc2nc3ccc(C(F)(F)F)cc3[nH]2)CC1`?
A: Potency [1]: inactive; outcome [7]: inactive; outcome [10]: inactive; outcome [8]: inactive; Potency [2]: inactive; Potency [9]: 18.7 µM (active)

Q: With `NC[C@H](O)c1ccc(O)c(O)c1` as the compound, how does the outcome [3] read?
A: inactive

Q: And the Potency [4]?
A: inactive

Q: And the Potency [1]?
A: inactive

Q: And the outcome [7]?
A: inactive

Q: And the outcome [8]?
A: inactive

Q: And the outcome [5]?
A: inactive

Q: And the Potency [2]?
A: inactive

Q: And the Potency [6]?
A: inactive

Q: With `CCOc1cc(C=C2C(=O)N(c3ccccc3)N=C2C)cc(Cl)c1OCC(=O)OC` as the compound, how does the Potency [1] read?
A: inactive

Q: And the Potency [2]?
A: inactive

Q: For `CC[C@H](Nc1ncnc2nc[nH]c12)c1nc2cccc(F)c2c(=O)n1-c1ccccc1`, which Potency [1] is on record?
A: inactive

Q: With `C[C@]1(c2nc3c(C(N)=O)cccc3[nH]2)CCCN1` as the compound, how does the Potency [1] read?
A: inactive

Q: What about the Potency [2] of the same compound?
A: inactive

Q: Which results are given for `NC(=O)C1CCCc2c1[nH]c1ccc(Cl)cc21` (stereo not drawn)?
A: Potency [1]: inactive; Potency [2]: inactive; Potency [9]: inactive

Q: For `CC(C)OC(=O)C1=CN(C(=O)c2ccc(F)c(F)c2)CC(C)(C)c2c1[nH]c1ccccc21`, which Potency [1] is on record?
A: inactive

Q: And the Potency [2]?
A: inactive

Q: What about the Potency [9] of the same compound?
A: inactive

Q: What about the Potency [6] of the same compound?
A: inactive

Q: For `Cc1cccc(-c2nn(C(=S)Nc3ccccc3)cc2-c2ccnc3ccccc23)n1`, which Potency [1] is on record?
A: inactive

Q: And the Potency [2]?
A: inactive

Q: What about the Potency [9] of the same compound?
A: inactive

Q: Which Potency [1] does the source give for `COc1cc(F)c(F)c(Nc2ccc(I)cc2F)c1NS(=O)(=O)C1(C[C@H](O)CO)CC1` here?
A: inactive

Q: What about the Potency [2] of the same compound?
A: inactive

Q: With `CC(c1cc2ccccc2s1)N(O)C(N)=O` (stereo not drawn) as the compound, how does the Potency [1] read?
A: inactive

Q: And the Potency [2]?
A: inactive

Q: And the Potency [9]?
A: inactive

Q: Which Potency [1] does the source give for `CCN(c1ccccc1)c1cc(NC)[n+](C)c(C)n1` here?
A: inactive

Q: What about the Potency [2] of the same compound?
A: inactive

Q: And the Potency [9]?
A: inactive

Q: For `NC(=O)c1ccc(-c2nc(-c3ccc4c(c3)OCO4)c(-c3ccccn3)[nH]2)cc1`, which Potency [1] is on record?
A: inactive

Q: And the Potency [2]?
A: inactive

Q: And the Potency [9]?
A: inactive

Q: What does the source list for `C[C@@H]1CN(Cc2ccc(F)cc2)[C@@H](C)CN1C(=O)c1cc2c(C(=O)C(=O)N(C)C)cn(C)c2cc1Cl`?
A: Potency [1]: inactive; Potency [2]: inactive

Q: Which Potency [1] does the source give for `CC1(C)CNc2cc(NC(=O)c3cccnc3NCc3ccncc3)ccc21` here?
A: inactive

Q: What about the Potency [2] of the same compound?
A: 26.2 µM (active)

Q: What about the Potency [9] of the same compound?
A: 1.18 µM (active)

Q: With `Cn1cc(-c2ccc3nnc(C(F)(F)c4ccc5ncccc5c4)n3n2)cn1` as the compound, how does the Potency [1] read?
A: inactive

Q: What about the Potency [2] of the same compound?
A: inactive

Q: What about the Potency [9] of the same compound?
A: inactive

Q: With `O=C(C=Cc1ccc(/C=C/C(=O)Nc2ccc(C3=NCCN3)cc2)cc1)Nc1ccc(C2=NCCN2)cc1` as the compound, how does the Potency [1] read?
A: inactive

Q: And the Potency [2]?
A: inactive

Q: And the Potency [9]?
A: inactive

Q: For `Cn1cnc2c(F)c(Nc3ccc(Br)cc3Cl)c(C(=O)NOCCO)cc21`, which Potency [1] is on record?
A: inactive

Q: What about the Potency [2] of the same compound?
A: inactive

Q: What about the Potency [9] of the same compound?
A: 14.8 µM (active)

Q: What does the source list for `Nc1nc2[nH]cc(CCc3ccc(C(=O)N[C@@H](CCC(=O)O)C(=O)O)cc3)c2c(=O)[nH]1`?
A: Potency [1]: inactive; Potency [2]: 4.66 µM (active)

Q: With `Oc1cccc(-c2nc(N3CCOCC3)c3oc4ncccc4c3n2)c1` as the compound, how does the Potency [1] read?
A: 2.7 µM (active)

Q: What about the Potency [2] of the same compound?
A: 0.758 µM (active)

Q: Which Potency [1] does the source give for `CCOc1ccc(Cc2cc([C@@H]3O[C@H](CO)[C@@H](O)[C@H](O)[C@@H]3O)ccc2Cl)cc1` here?
A: inactive

Q: And the Potency [2]?
A: inactive

Q: Which Potency [1] does the source give for `CCCn1c(=O)c2[nH]c(C34CC5CC3C[C@@H](C5)C4)nc2n(CCC)c1=O` here?
A: inactive

Q: And the Potency [2]?
A: inactive

Q: And the Potency [9]?
A: inactive

Q: With `CCC(=O)N[C@H]1CC[C@H](C(=O)N(C)c2ccc(-c3nc4ccccc4o3)cc2)C1` as the compound, how does the Potency [1] read?
A: inactive

Q: And the Potency [2]?
A: inactive

Q: What about the Potency [9] of the same compound?
A: 5.9 µM (active)
